Hits are enriched below; roughly 3.1% of the tested compounds scored in any of these assays.
BoNT-F LC inh: blocks Botulinum neurotoxin F light chain protease; actives 0.22% (n = 360,000); Multiplex microsphere protease cleavage assay, flow cytometry; AID 588497; inhibition, % at 10 µM; in the data active = inhibition above about 35%, passing the limit was not always enough; inconclusive = no clear call, values can overlap the other calls; also: plate controls were buffer without enzyme for full effect and enzyme alone for no effect
SSB-PriA inh: blocks PriA binding to SSB C-terminal tail | AlphaScreen SSBct-PriA binding, biotinylated peptide | inhibition, % at 33 µM | actives 0.6% (n = 430,000); in the data active = inhibition mostly above about 37%, no sharp cut-off; inactive = mostly below about 20%;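 also: plate controls were negative control peptide for no effect and reference peptide for full effect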
BoNT A protease: blocks Botulinum neurotoxin A light chain protease; multiplex microsphere protease substrate cleavage, flow cytometry; inhibition, % at 10 µM; actives 0.17% (n = 360,000); also: plate controls were buffer without enzyme for full effect and enzyme alone for no effect
Bead autofluor: compound fluorescence in toxin protease inhibitor counterscreen; compound autofluorescence counterscreen, microsphere flow cytometry; hits give high values; fluorescence intensity (concentration not given with the values); actives 3.1% (n = 360,000); AID 624483; in the data active = fluorescence intensity above about 16000; inconclusive = no clear call, values can overlap the other calls
Anthrax LF inh2: inhibitors of Bacillus anthracis lethal factor protease | AID 588501 | inhibition, % at 10 µM | multiplex microsphere protease cleavage assay, LF | actives 0.12% (n = 360,000); also: plate controls were buffer without enzyme for full effect and enzyme alone for no effect
An asterisk follows results filed as active; ? = inconclusive; / = not tested or not shown. Rule as the data show it, unless noted: active = inhibition above about 30%; inconclusive = no clear call, values can overlap the other calls; inactive = below that.

SMILES	BoNT-F LC inh	SSB-PriA inh	BoNT A protease	Bead autofluor	Anthrax LF inh2
COC(=O)c1nc(NC(=S)NC(=O)c2cccs2)sc1C	-3	-13	0	5947	-3
O=S(=O)(c1ccc(-c2csc(-c3cccnc3)n2)cc1)N1CCCCC1	-2	-12	0	22447*	-4
N#CCSc1nc2ccc(N3CCCCC3)cc2c(=O)n1Cc1ccccc1	3	-7	-1	29809*	2
COCCN(C(=O)COC(=O)c1cc(C)n(-c2ccccc2)c1C)c1c(N)n(Cc2ccccc2)c(=O)[nH]c1=O	-9	9	60*	6533	?
CC(C)OC(=O)c1ccc(Cn2nnc3ccccc3c2=O)cc1	7	-25	4	20849*	0
CNC(=O)COC(=O)c1ccccc1Oc1ccccc1	1	-5	-1	16994*	-1
Cc1nc2oc3c(NCC4CCCO4)ncnc3c2c2c1COC(C)(C)C2 (stereo not drawn)	-2	4	1	22824*	-3
Cc1ccc(NC(c2ccccc2)c2ccccc2)cc1	/	2	/	/	/
COc1cc2[nH]c(=S)n(C3CC3)c(=O)c2cc1OC	-2	3	-1	4301	-4
CCc1c2c(nc3sc(C(=O)Nc4nsc(-c5ccc(Cl)cc5)n4)c(N)c13)CC(C)(C)CC2=O	/	-8	/	/	/
COc1ccc(NC(=O)c2ccc(S(=O)(=O)N3CCOCC3)cc2)c(OC)c1	-6	-15	-3	24065*	-2
Cc1cc(NC(=O)c2ccc(S(=O)(=O)N3CCOCC3)cc2)n(C(C)C)n1	/	-12	/	/	/
O=C(Nc1ccc2c(c1)C(=O)N(CC1CCCO1)C2=O)c1ccc(Cl)c(Cl)c1 (stereo not drawn)	3	-8	?	22241*	0
CCOc1ccc(C=NNC(=O)CN2CCCCCCC2)cc1	/	3	/	/	/
O=C(Cc1cccs1)NCCc1ccc(N2CCCC2)cc1	/	-4	/	/	/
O=C(CSc1nnc2ccc(-c3cccc([N+](=O)[O-])c3)nn12)NCc1ccc(F)cc1	/	-5	/	/	/
CCOC(=O)C(=O)Nc1ccccc1C(=O)Nc1ccc(OC)cc1	12	2	8	19641*	-18
CN1C=CC=C/C1=C(/C#N)c1nc2ccccc2[nH]1	/	-11	/	/	/
Cc1cccc(NC(=O)CSc2nnc(-c3ccccc3C)o2)c1	1	-3	2	18972*	-4
CCn1cc(C(=O)NCc2ccc3c(c2)OCO3)c(=O)c2cc(S(=O)(=O)N3CCOCC3)ccc21	-10	-5	?	21213*	0
COc1cc2c(cc1OC)C(c1cc3cc(OC)c(OC)cc3[nH]c1=O)N(C(=O)C1CC1)CC2 (stereo not drawn)	0	4	1	20442*	-3
CC(C)CNC(=O)c1ccc2c(c1)C(=O)N(C1CCCCC1)C2=O	?	1	-2	3243	-14
CCn1c2c(c3cc(Br)ccc31)CCCC2=NO	/	-46	/	/	/
CCN(CC)C(=O)CSc1nnc(-c2ccncc2)n1N	2	-11	0	16267*	-2
CCc1ccc2[nH]c(=O)c(C(c3nnnn3Cc3ccc(OC)cc3)N3CCOCC3)cc2c1 (stereo not drawn)	2	1	0	16212*	-3
SMILES	BoNT-F LC inh	SSB-PriA inh	BoNT A protease	Bead autofluor	Anthrax LF inh2
COP(=O)(OC)C(NC(=O)C(C)(C)C)=C(Cl)Cl	1	-11	0	9697	3
O=S(=O)(c1ccc(N2CCN(S(=O)(=O)c3ccccc3)CC2)nc1)N1CCCC1	5	5	0	3419	0
O=C(O)CC(CC(=O)NCCc1ccsc1)c1cccs1 (stereo not drawn)	/	-3	/	/	/
CCOC(=O)c1ccc(NC(=O)CSc2ncnc3sc4c(c23)CCCC4)cc1	/	6	/	/	/
O=C1/C(=C/c2cccc([N+](=O)[O-])c2)CSc2ccc(Cl)cc21	?	-1	?	3778	30*
CC(C)C(=O)Nc1ccc2c(c1)nc(CCN1CCN(C)CC1)n2C	-5	-9	-2	24142*	-2
COc1ccc(C2=Nc3ccccc3N=C(SCC(=O)Nc3ccc(Cl)cc3F)C2)cc1	/	-15	/	/	/
O=C(OCc1c(Cl)cccc1Cl)c1cccnc1Cl	-5	-8	?	24071*	-1
O=C(NCCc1c[nH]c2ccccc12)c1ccc(OCc2nc(-c3ccco3)cs2)cc1	/	14	/	/	/
O=C(CSc1nc2ccc(Cl)cc2[nH]1)NCCc1ccccc1	-4	5	2	6683	-1
CC(=O)/C(=C\N(C)C)Sc1ccc(C)cc1	38*	-5	-1	3560	?
C=C(C)CSc1nnc([C@@H](NC(=O)OC(C)(C)C)C(C)CC)o1 (stereo partly drawn)	5	-9	?	20796*	-1
O=c1c2cc(-c3ccccc3Cl)nn2ccn1Cc1ccc(Br)cc1F	/	-6	/	/	/
Cc1cc(N2CCOCC2)nc(C(=O)Nc2ccccc2)n1	/	-7	/	/	/
NC(=O)c1ccc(NC(=O)C(=O)NCCc2ccc(Cl)cc2)cc1	/	-2	/	/	/
CCOC(=O)NN=Cc1ccc(C)s1	/	-14	/	/	/
COc1cc(OC)cc(C(=O)N2CCC(N3CCCCCC3)CC2)c1	-7	3	-4	19182*	-1
O=C(c1ccc2c(=O)n(CCc3ccccc3)c(=O)[nH]c2c1)N1CCN(c2ccccc2)CC1	11	-12	-3	3518	-8
O=[N+]([O-])c1ccc(N2CCCC2)cc1NN=C1CN2CCC1CC2	/	1	/	/	/
CN1CCN(N=Cc2c3ccccc3c(Cl)c3ccccc23)CC1	/	53*	/	/	/
O=C(CSc1n[nH]c(-c2ccccn2)n1)Nc1ccc(F)cc1	4	82*	-2	3041	-2
CCOC(=O)N1CCN(C(=O)CSc2nc(-c3cccc(OC)c3)nc3c2c(=O)n(C)c(=O)n3C)CC1	/	-16	/	/	/
COc1ccccc1Oc1ccc(S(=O)(=O)N2CCCC2)cc1	3	-11	1	23093*	-3
CSCCC1NC2(C(=O)Nc3c(Cl)cccc32)[C@@H]2C(=O)N(C3CCCC3)C(=O)[C@H]12 (stereo partly drawn)	2	3	2	21812*	-2
O=C(NC1CCCCC1)C(c1cccnc1)N(C(=O)CCl)c1ccccc1Cl (stereo not drawn)	38*	7	4	2741	-1
NC(=NOC(=O)CCCc1ccccc1)c1ccccc1Cl	/	-58	/	/	/
O=C1NCCCC2c3c(cc(Br)c(O)c3Br)OC12N1CCOCC1 (stereo not drawn)	9	-6	6	20273*	4
Cn1nc(C(=O)NCC2Cc3ccccc3CO2)ccc1=O (stereo not drawn)	/	-23	/	/	/
COc1ccc(Cl)cc1C(=O)NCc1ccc2c(c1)cc(C)n2C	/	-1	/	/	/
CN(C)C(=O)CSc1nnc(-c2ccc(S(=O)(=O)N3CCCC3)cc2)n1C	-9	-10	0	3290	-2

Bioassay records (PubChem BioAssay)
